Shown are actives, neighbours in structure and some others; about 2.8% of the full set was active somewhere.
TNF death inh – TNF-alpha cell death inhibition in Jurkat FADD-/- cells; Jurkat FADD-/- TNF necroptosis rescue, ATP luminescence, 24 h; 0 = TNF only, 100 = no-TNF cells; activation (protection from cell death), % at 10 µM; 220,000 tested, 0.068% active;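 active = activation, meaning protection from cell death, of at least 50% relative to plate controls; inactive = activation below 50%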;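 also: necroptosis triggered by 40 ng/mL TNF-alpha added together with compound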
Mcl1 Bid PPI – Mcl-1/Bid interaction inhibition; inhibition, % at 21.7 µM; TR-FRET Mcl-1/Bid-Dy647 peptide binding, 1536-well; 220,000 tested, 0.97% active; AID 1021;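 active = compounds that cut the binding signal by more than half at the single screening dose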;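 also: His-tagged Mcl-1 with europium anti-His antibody binding Bid BH3 peptide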
Target sequence (Q07820 whole entry, looked up): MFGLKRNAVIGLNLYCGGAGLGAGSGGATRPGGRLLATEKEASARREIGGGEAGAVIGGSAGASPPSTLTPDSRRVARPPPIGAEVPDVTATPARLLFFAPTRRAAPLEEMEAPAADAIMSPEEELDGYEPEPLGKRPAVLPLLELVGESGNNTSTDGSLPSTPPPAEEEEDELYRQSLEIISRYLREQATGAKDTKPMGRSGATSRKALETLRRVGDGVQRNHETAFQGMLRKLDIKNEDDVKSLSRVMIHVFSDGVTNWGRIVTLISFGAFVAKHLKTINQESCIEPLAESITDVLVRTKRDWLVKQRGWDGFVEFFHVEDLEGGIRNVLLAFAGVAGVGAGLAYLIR
Mcl-1 Bim block – human Bim-Mcl-1 interaction inhibition. Q07820. Bead-based flow cytometry, Bim peptide-Mcl-1 binding. inhibition, % at 10 µM. 190,000 tested, 0.1% active. AID 1009; in the data active = inhibition above about 40%
m-calpain inh – inhibitors of pig calpain II. purified calpain II, fluorogenic peptide substrate, 30 min. 220,000 tested, 0.37% active. AID 1236. inhibition, % at 16 µM;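 active = inhibition above about 50%, limit read from the data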
Mcl1-Noxa inh – Mcl-1/Noxa interaction inhibition | inhibition, % at 21.7 µM | Q07820 | AID 1022 | 220,000 tested, 1.5% active | TR-FRET Mcl-1/Noxa peptide binding, 2 h;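 active = compounds that cut the protein-peptide binding signal by more than 50% relative to plate controls in a single-dose test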;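 also: His-tagged Mcl-1 with rhodamine Noxa BH3 peptide and terbium anti-His antibody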
zVAD death inh – blocks zVAD induced death of L929 cells | L929 zVAD necroptosis rescue, ATP luminescence, 24 h; with zVAD 60 µM | viability rescue, % at 10 µM | 220,000 tested, 0.38% active | AID 1377;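 active = activation, scaled between plate controls, above about 75%, limit read from the data; inactive = activation under that limit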
Large screens that a line does not name were inactive.

O=C(N/N=C/c1ccc(O)cc1O)/C(=C/c1ccccc1)CCO	none
N#Cc1sc2nc(C3CC3)cc(-c3ccccc3)c2c1N	none
Cc1ccc(C(=O)NCCCn2ccnc2)o1	Mcl1 Bid PPI 61.8
COc1cc(CN2CCN(C(=O)CC(C)C)CC2)cc(OC)c1OC	none
COc1ccc(N=Cc2cc(Cc3ccccc3Cl)cc([N+](=O)[O-])c2O)cc1OC	Mcl1-Noxa inh 61.4
COc1ccc(C(=O)NNC(=O)c2ccncc2)cc1	Mcl1-Noxa inh 61
O=C(Cn1nnc(-c2ccc(Cl)cc2)n1)NCCC1=CCCCC1	none
CCCn1ncc(CN2CCC(CO)(CC3CCCCO3)CC2)c1C (centres undefined)	none
CN(C)C=Nc1nonc1-c1ccccc1	none (no result: Mcl-1 Bim block)
CCc1ccc(NC(=O)N(CCN2CCOCC2)Cc2ccc3c(c2)CCCN3CC)cc1	Mcl1-Noxa inh 74
CCc1[nH]c(=S)c(C#N)c2c1CCCC2	Mcl1-Noxa inh 59 (no result: zVAD death inh)
C=CCn1c(-c2cc(Cl)ccc2OC)n[nH]c1=S	none
CC1CCN(CC(=O)NCc2ccco2)CC1	none
CN1CCC(=O)N(CCSc2ccc(Br)cc2)CC1	none (no result: Mcl-1 Bim block)
CCOc1ccc(CN2CCC(C(=O)N3CCN(c4ccccc4F)CC3)CC2)cc1OC	none
COc1cc(/C=N/NC(=O)c2ccc(COc3ccccc3Cl)o2)cc(Br)c1O	Mcl1-Noxa inh 73
Fc1ccc(NC(=S)NCCc2ccc(Cl)cc2)cc1	none
O=C1NC(=S)S/C1=C1\Sc2ccccc2N1CCCS(=O)(=O)O	Mcl1-Noxa inh 74.5
COc1cc(/C=C(\C#N)c2nc3c(s2)CCCC3)ccc1O	Mcl1-Noxa inh 51
Cc1ccsc1/C=N/NS(=O)(=O)c1ccc([N+](=O)[O-])cc1	none
Cc1cc(NC(=O)CSc2nc3ccccc3c(=O)n2Cc2ccc(F)cc2)no1	Mcl1 Bid PPI 56.7
Cc1nn(-c2cccc(Cl)c2)c2nc(-c3ccncc3)cc(C(=O)N3CCOCC3)c12	none
COc1ccc(CCN=C(N)NS(=O)(=O)c2ccc(C)cc2)cc1OC	Mcl1-Noxa inh 55
O=C(CN1C(=O)C2CCCCN2C(=O)c2ccccc21)Nc1ccc(F)cc1 (centres undefined)	none
COc1ccc(/C=C(/NC(=O)c2ccccc2)C(=O)NC2CCS(=O)(=O)C2)cc1 (centres undefined)	none
O=C(COC(=O)c1c(F)cccc1F)Nc1ccc2[nH]c(=O)[nH]c2c1	Mcl1-Noxa inh 72
OC(CNC1CCCc2ccccc21)COc1ccc2ccccc2c1 (centres undefined)	Mcl1 Bid PPI 52
C/C(=N\Nc1ccc(C(=O)O)cc1)c1ccc2c(c1)Nc1ccccc1S2	Mcl1 Bid PPI 56.8, Mcl1-Noxa inh 87.1 (no result: Mcl-1 Bim block)
O=C(NCC1CCCO1)c1ccc2c(=O)n(CCc3ccccc3)c(=O)[nH]c2c1 (centres undefined)	none
CC(/C=N/n1c(-c2cc(C)[nH]n2)n[nH]c1=S)=C\c1ccco1	none (no result: Mcl-1 Bim block)
O=C(COc1cccc(F)c1)Nc1ccc2[nH]c(=O)[nH]c2c1	none
N#C/C(=C\c1ccc(O)c([N+](=O)[O-])c1)c1nc2ccccc2s1	Mcl1-Noxa inh 66
Cc1ccccc1C(=O)Nc1ccc(C(=O)N/N=C/c2ccc(F)cc2)cc1	none
COc1cccc2cc(C(N)=O)/c(=N/NC(=O)COc3ccc(Cl)cc3)oc12	Mcl1 Bid PPI 64
CC(C)(O)C#Cc1ccc(CN2CCN(C3CCCCC3)C(CCO)C2)cc1 (centres undefined)	Mcl1-Noxa inh 81.2
Cc1ccc(-c2cn(-c3ccccc3)c(SCC(N)=O)n2)cc1C	Mcl1 Bid PPI 87
O=C(NNC(=O)c1ccc(NC(=O)c2ccccc2)cc1)c1ccccc1	none
O=C(Nc1ccc(-c2cc3ccccc3oc2=O)c(Cl)c1)c1cccnc1	none
Nc1ccc(C(=O)OCC(=O)Nc2ccc([N+](=O)[O-])cc2C(F)(F)F)cc1	none
O=C(Nc1ccc2nc3ccccc3nc2c1)c1ccccc1	Mcl1-Noxa inh 81
O=C(CN1CCC(n2nnc3cc(F)ccc32)CC1)Nc1ccccc1N1CCOCC1	none
CN(C)C=Nc1c(Br)cc(Br)c2nonc12	Mcl1-Noxa inh 59.9
C=CCC1(/C=N/O)CCOC(C)(C)C1 (centres undefined)	Mcl1 Bid PPI 98 (no result: Mcl-1 Bim block)
CCNC(=O)c1cc(S(=O)(=O)N(C)C)c(Cl)cc1Cl	Mcl1 Bid PPI 72.1
CCOc1ccc2nc(-c3cc(NC(C)=O)ccc3O)sc2c1	none
CCOc1cccc(CNCCO)c1OCc1ccc(Cl)cc1Cl	Mcl1 Bid PPI 72
Cc1nc(SCC(=O)NC(=O)NC(C)C)nc(C)c1C	Mcl1-Noxa inh 63.8
CC(Nc1ccccc1)c1cc(Cl)ccc1O (centres undefined)	none
CCN1N=C(C)C=C(c2ccccc2)n2c1nc1ccccc12	none (no result: Mcl-1 Bim block)
Fc1cccc(Cl)c1CNc1ccc(N2CCCC2)cc1	Mcl1-Noxa inh 72
COc1ccc(NC(=O)CN2C(=O)C(C)Oc3ccccc32)cc1 (centres undefined)	none
Cc1ccc(NS(=O)(=O)c2cccc(C(=O)OCC(=O)NCc3ccco3)c2)cc1	none
CC(Oc1ccc2ccc(=O)oc2c1)C(=O)c1ccccc1 (centres undefined)	Mcl1 Bid PPI 51.6
O=C(CSc1nnc(-c2cccnc2)n1C1CCCCC1)NC1CCCC1	Mcl1-Noxa inh 56.4
Cc1cc2c(nc1C)CCCN2C[C@@H](C)O/N=C1/[C@H]2CCn3c(=O)n(-c4ccccc4)c(=O)n3[C@H]2[C@H](O)[C@@H]2O[C@H]12	none
CCCCCCn1c(SCC(=O)Nc2cc(C)on2)nc2ccccc2c1=O	none (no result: Mcl1-Noxa inh)
O/N=C(\c1ccc(Cl)cc1)c1cc2ccccc2o1	m-calpain inh 64.6
Cc1ccc(-n2[nH]c(C)c(/C=N/Nc3ccc([N+](=O)[O-])cc3[N+](=O)[O-])c2=O)cc1C	Mcl1-Noxa inh 54
CCC(CC)C(=O)Nc1ccccc1NC(C)=O	none
O=c1oc2cc(O)ccc2c2oc3cc(O)ccc3c12	Mcl1-Noxa inh 55
Cc1cccc(-n2cc(-c3ccc([N+](=O)[O-])cc3)[nH]c2=S)c1	Mcl1-Noxa inh 52
COc1ccc(C(c2c(O)ccc3ccccc23)N2CCOCC2)c(OC)c1 (centres undefined)	Mcl1-Noxa inh 79
CC(C)(C)OC(=O)CN1C(=O)C(Sc2n[nH]c(-c3ccccc3)n2)CCc2ccccc21 (centres undefined)	none
COc1ccc(NC(C)c2cc(Cl)ccc2O)cc1 (centres undefined)	m-calpain inh 50.2
CC(=O)Nc1ccc(S(=O)(=O)NC2(C(F)(F)F)C(=O)Nc3c2c(=O)[nH]c(=O)n3Cc2cccnc2)cc1 (centres undefined)	Mcl1-Noxa inh 56.4
